# High-throughput results from PubChem BioAssay.
# HT1080 IDH1KD tx = qHTS for induction of synthetic lethality in tumor cells producing 2HG: qHTS for the HT-1080-IDH1KD cell line. HT-1080 IDH1 knockdown viability, ATP luminescence, 48 h. Potency, µM (series often up to 46.1 µM), actives largely listed as cytotoxic. actives 2% (n = 360,000). AID 686971, 2013
#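 Assay cells: HT-1080 with IDH1 knockdown, 750 per well, RPMI/5% FBS. Exposure: 48 h at 37 °C following 2 h pre-incubation. Read: CellTiter-Glo luminescence; fitted concentration-response, curve class assigned.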
# IL1B secr inh = qHTS for Inhibitors of Inflammasome Signaling: IL-1-beta AlphaLISA Primary Screen; THP-1 LPS/ATP IL-1B secretion, AlphaLISA, 16 h; stronger effect = lower value; activity change, % at 57.5 µM; actives 4.7% (n = 360,000); in the data active = activity change below about -50%; inconclusive = mostly about -30% to -49%
#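 Secreted IL-1B measured by AlphaLISA bead assay after 16 h compound exposure of THP-1 cells; compounds (final up to 57.5 uM) added 1 h before LPS (250 ng/mL) and ATP (1.25 mM) stimulation; lower signal means less secretion.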
# HT1080-NT tox = qHTS for induction of synthetic lethality in tumor cells producing 2HG: qHTS for the HT-1080-NT fibrosarcoma cell line; Potency, µM (doses to about 46.1 µM), hits mostly cytotoxic; HT-1080-NT fibrosarcoma viability, CellTiter-Glo ATP luminescence, 48 h; actives 1.6% (n = 360,000);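 note: NT is the 2HG producing partner of a matched IDH1 knockdown line; nearly all actives have a fitted effect of over 55% in size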
#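 Luminescent CellTiter-Glo readout after 48 hours of compound exposure at 37 degrees C defined viability of HT-1080-NT cells. Activity was normalized to DMSO wells and cell-free media wells; concentration-response curves were fitted and assigned curve classes.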
# DT40 TDP1 CPT = qHTS for Inhibitors of human tyrosyl-DNA phosphodiesterase 1 (TDP1): qHTS in cells in presence of CPT; chicken DT40 Tdp1-/-;hTDP1 cells + 20 nM CPT, ATP luminescence, 48 h; Potency, µM (doses to about 46.2 µM), usual class: inhibitors; actives 12% (n = 420,000); note: nearly all actives have a fitted effect of over 55% in size
#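 Chicken DT40 Tdp1-/- cells complemented with human TDP1, 400 cells/well, exposed to compounds plus 20 nM camptothecin for at least 48 h at 37 C; viability read as ATP content by CellTiter-Glo luminescence.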
# DT40 TDP1 no CPT = qHTS for Inhibitors of human tyrosyl-DNA phosphodiesterase 1 (TDP1): qHTS in cells in absence of CPT | actives 15% (n = 420,000) | AID 686978, 2013 | Potency, µM (doses to about 46.2 µM), most hits filed as inhibitors | DT40 Tdp1-/- hTDP1 cells, no CPT, ATP luminescence, 48 h; note: nearly all actives have a fitted effect of over 55% in size
#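 Chicken DT40 Tdp1-/- cells complemented with human TDP1, screened without camptothecin (DMSO vehicle only), 400 cells/well. Compounds pin-transferred, cells incubated at 37 °C for at least 48 hr. Growth read as ATP-dependent luminescence (CellTiter-Glo, 30 min at RT).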
# Numbers stand for hits; n = inactive; u = inconclusive; x = no result shown; [ ] = another dose, or the depositor's remark. Shown are actives, neighbours in structure and some others; about 19% of the full set was active somewhere. Unless noted, calls come from the whole dose curve; as a rule, active = well fitted curve in the direction sought with a large enough effect; inconclusive = small, poorly fitted or top-dose-only effect, or another doubt; inactive = no such curve, though single readings can be large; an effect the other way counts as inactive or inconclusive.
SMILES,HT1080 IDH1KD tx,IL1B secr inh,HT1080-NT tox,DT40 TDP1 CPT,DT40 TDP1 no CPT
CC(=O)Nc1ccc(S(=O)(=O)c2ccc(N)cc2)cc1,n,n,n,n,n
CCOC(=O)c1c(NC(=O)C(C)N2CCN(C(=O)c3ccco3)CC2)sc2c1CCCC2 (configuration not stated),n,-56.8,n,14.6µM,16.4µM
O=S1(=O)CCOC[C@H](Cc2ccccc2)N1Cc1ccccc1,n,n,n,n,n
CC(CCc1ccccc1)NC(=O)CCNS(=O)(=O)c1ccccc1C(F)(F)F (configuration not stated),n,n,n,u,u
C[C@]12c3[nH]c4cc(-c5ccco5)ccc4c3CCN1C(=O)[C@@H](CC(=O)NCCc1ccccn1)C[C@@H]2C(=O)N1CCOCC1,n,n,n,u,u
COC(=O)CSc1n[nH]c(-c2cccnc2)n1,n,n,n,n,n
Cc1ccc(C2NC(=O)c3ccccc3N2)s1 (configuration not stated),15µM,n,u,5.8µM,4.6µM
CCOC(=O)CSc1nc(C)c(C(C)=O)cc1C(N)=O,n,-57,n,n,n
CCOc1ccc(-c2cc(C(=O)N3CCN(c4ccccn4)CC3)c3ccccc3n2)cc1,u,n,u,5.8µM,9.2µM
C[C@H](CO)N1C[C@H](C)[C@@H](CN(C)Cc2cncnc2)Oc2cc(Br)ccc2S1(=O)=O,n,n,n,u,u
COC(=O)c1ccc2c(=O)n3nc(Nc4cc(OC)ccc4OC)sc3nc2c1,x,x,x,u,n
O=C(CSc1ncn[nH]1)N1c2ccccc2Sc2ccccc21,n,n,n,n,n
O=S1(=O)[C@H]2C[C@@H]3C=C[C@@]2(CN1Cc1ccc(F)cc1)O3,n,n,n,u,n
COc1ccc(N=C2CCS(=O)(=O)c3sccc32)cc1,u,n,n,9.2µM,u
CCC1C/C(=C\c2cc(OC)c(OC)cc2OC)C(=O)/C(=C/c2cc(OC)c(OC)cc2OC)C1 (configuration not stated),21µM,-70,13µM,u,13µM
CC(C)(C)NC(=O)C(c1ccc(C(F)(F)F)cc1)n1c(=O)c(-c2ccco2)nc2ccccc21 (configuration not stated),u,n,n,16µM,18µM
O=C(CC1C[C@H](C(=O)N2CCOCC2)[C@@]2(CCC3CCCC3)c3[nH]c4ccccc4c3CCN2C1=O)NCCc1ccccn1 (some centres not stated),n,n,n,21µM,u
Cc1cccc(C)c1OCC(O)CN(Cc1ccccc1O)C1CCCCC1 (configuration not stated),u,-66,9.2µM,16µM,10µM
CC(C)(C)n1nnnc1C(c1ccnc2ccccc12)N1CCN(C/C=C/c2ccccc2)CC1 (configuration not stated),n,n,u,16µM,16µM
Cc1cc(C)cc(N2C(=O)CS(=O)(=O)C23C(=O)N(Cc2ccccc2)c2ccccc23)c1 (configuration not stated),x,x,x,n,n
O=C(Nc1ccc(NC(=O)c2cccnc2)cc1)c1ccccc1,n,n,n,n,n
Cc1cccc(C(=O)NC2CC3CCCC(C2)N3Cc2ccccc2)c1 (configuration not stated),n,n,n,n,n
Clc1ccc(-n2cnc3c(Cl)ncnc32)cc1Cl,n,u,n,4.6µM,6.5µM
Cc1noc(C)c1-c1nc(NCCN2CCOCC2)c2ccccc2n1,x,x,x,n,n
CC(C)(C)c1ccc(C(O)c2ncc(-c3ccccc3F)[nH]2)cc1 (configuration not stated),u,n,n,u,u
SMILES,HT1080 IDH1KD tx,IL1B secr inh,HT1080-NT tox,DT40 TDP1 CPT,DT40 TDP1 no CPT
Cc1oc2c(c(C)cc3oc(=O)c(CC(=O)NCCc4ccc(Cl)cc4)c(C)c32)c1C,x,x,x,n,n
N#Cc1ccc(C(=O)Nc2cc(C3CC3)nn2-c2ccccc2)cc1,n,n,n,n,n
CC1=NN(C(N)=S)C(=O)C1N=Nc1c(C)cc(C)cc1C (configuration not stated),n,n,n,0.52µM,0.58µM
COc1ccc(NC(=O)c2sc3nc4c(cc3c2N)CN(Cc2ccccc2)CC4)cc1OC,x,x,x,n,n
CCc1cc(=O)oc2c(C)c(O[C@@H]3O[C@H](CO)[C@@H](O)[C@H](O)[C@H]3O)ccc12,n,n,n,n,10µM
CCOC(=O)c1cnc2ccc(C)cc2c1Sc1ccc(F)cc1,u,n,u,u,u
C[C@]12C=CC(=O)C=C1CC[C@@H]1[C@@H]2C(=O)C[C@@]2(C)[C@H]1CC[C@]2(O)C(=O)COC(=O)CCC(=O)O,n,n,n,n,n
CC(C)(C)c1cc[n+](C2=C([O-])c3ccccc3C(=O)/C2=N\S(=O)(=O)c2cccs2)cc1,13µM,-88,15µM,2.3µM,4.6µM
CCOC(=O)c1c(NC(=O)CCNCc2ccco2)sc2c1CCC2,n,-68.8,n,u,u
CCOc1ccc(NC(=O)CSc2nnc(-c3ccc(OCC)cc3)o2)cc1,x,x,x,n,n
COC(=O)[C@]12CCCCC=C1N(CCC1=CCCCC1)C(=O)[C@H](CC(=O)N1CCC(c3ccccc3)CC1)C2,u,n,u,u,16µM
Cc1cc([N+](=O)[O-])nn1CCCC(=O)Nc1sc2c(c1C(N)=O)CCCC2,n,u,n,u,18µM
CCC1(C)Cc2ccccc2-c2[nH]c(=S)[nH]c(=O)c21 (configuration not stated),n,n,n,n,n
CCOc1ccc(C(=O)NC(=S)Nc2cccc(NC(=O)c3ccco3)c2)cc1[N+](=O)[O-],n,u,n,u,15µM
CCOc1cc(CNC(CC)CO)ccc1OCC(=O)Nc1cccc(C(F)(F)F)c1 (configuration not stated),n,n,n,u,26µM
COc1cc2[nH]c(C(=O)N3CCN(c4ccccc4F)CC3)cc2c(OC)c1OC,n,n,n,u,u
O=C(N/N=C/c1cc2c3c(c1O)CCCN3CCC2)c1ccccc1O,u,n,u,3.7µM,4.6µM
CCOc1cc(C(=O)Nc2cccc(-c3nc4ccccc4o3)c2)cc(OCC)c1OCC,x,x,x,n,u
COc1cc(NC(=O)CCCc2c[nH]c3ccccc23)cc(OC)c1,n,n,n,u,u
CCCCCC(=O)Nc1nc(C)c(-c2csc(Nc3cc(Cl)ccc3C)n2)s1,u,n,u,u,18.4µM
O=c1oc2ccc(Cl)cc2cc1-c1nc(-c2cccs2)no1,x,x,x,n,n
CC(=O)c1c(N2CCN(c3ccccc3)CC2)nc(=S)n(-c2ccccc2)c1C,n,-65.2,n,23.1µM,20.6µM
